# The full list was thinned out, with the strongest signals kept by preference.
# B1: Erv46-EDTA (Saccharomyces cerevisiae), P39727 (protein)
# chain: MKFLVNVALVFMVVYISYIYAAAPEHHHHHHDYDIPTTENLYFQGAMDSVVTRPQLVVDRDRHAKLELNMDVTFPSMPCDLVNLDIMDDSGEMQLDILDAGFTMSRLNSEGRPVGDATELHVGGNGDGTAPVNNDPNYCGPCYGAKDQSQNENLAQEEKVCCQDCDAVRSAYLEAGWAFFDGKNIEQCEREGYVSKINEHLNEGCRIKGSAQINRIQGNLHFAPGKPYQNAYGHFHDTSLYDKTSNLNFNHIINHLSFGKPIQSHSKLLGNDKRHGGAVVATSPLDGRQVFPDRNTHFHQFSYFAKIVPTRYEYLDNVVIETAQFSATFHSRPLAGGRDKDHPNTLHVRGGIPGMFVFFEMSPLKVINKEQ
# How the values were obtained:
# Assay in all cases: glycan array binding signal (z-score within array); higher = stronger binding
# Conditions in all cases: glycan notation: IUPAC condensed, linker removed
# GalNAc(b1-4)Gal(b1-4)Glc = target: GalNAc(b1-4)Gal(b1-4)Glc
# How it was run: (§1)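 Negative Z-scores can be read as non-binding. The Z-score is calculated within each array and then averaged across arrays of one protein sequence at different concentrations or buffers and across linkers. Arrays, 3228 in all, were curated from the Consortium for Functional Glycomics database and kept only where the protein sequence was available.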
# GalNAc(b1-4)GlcNAc = target: GalNAc(b1-4)GlcNAc
# How it was run: as §1
# [1] = target: GalNAc(b1-4)GlcNAc(b1-3)GalNAc(b1-4)GlcNAc
# How it was run: as §1
# [2] = target: GlcNAc(b1-2)Man(a1-3)[GlcNAc(b1-2)Man(a1-6)]Man(b1-4)GlcNAc(b1-4)[Fuc(a1-6)]GlcNAc
# How it was run: as §1
# [3] = target: GlcNAc(b1-2)[GlcNAc(b1-6)]Man(a1-6)[GlcNAc(b1-2)Man(a1-3)]Man(b1-4)GlcNAc(b1-4)[Fuc(a1-6)]GlcNAc
# How it was run: as §1
# [4] = target: GlcNAc(b1-3)Gal(b1-4)GlcNAc(b1-2)[GlcNAc(b1-3)Gal(b1-4)GlcNAc(b1-6)]Man(a1-6)[GlcNAc(b1-3)Gal(b1-4)GlcNAc(b1-2)Man(a1-3)]Man(b1-4)GlcNAc(b1-4)GlcNAc
# How it was run: as §1
# [5] = target: GlcNAc(b1-3)Gal(b1-4)GlcNAc(b1-3)Gal(b1-4)GlcNAc(b1-2)Man(a1-3)[GlcNAc(b1-3)Gal(b1-4)GlcNAc(b1-3)Gal(b1-4)GlcNAc(b1-2)Man(a1-6)]Man(b1-4)GlcNAc(b1-4)GlcNAc
# How it was run: as §1
# [6] = target: GlcNAc(b1-3)Gal(b1-4)GlcNAc(b1-3)Gal(b1-4)GlcNAc(b1-3)Gal(b1-4)GlcNAc(b1-3)Gal(b1-4)GlcNAc(b1-2)[GlcNAc(b1-3)Gal(b1-4)GlcNAc(b1-3)Gal(b1-4)GlcNAc(b1-3)Gal(b1-4)GlcNAc(b1-3)Gal(b1-4)GlcNAc(b1-6)]Man(a1-6)[GlcNAc(b1-3)Gal(b1-4)GlcNAc(b1-3)Gal(b1-4)GlcNAc(b1-3)Gal(b1-4)GlcNAc(b1-3)Gal(b1-4)GlcNAc(b1-2)Man(a1-3)]Man(b1-4)GlcNAc(b1-4)[Fuc(a1-6)]GlcNAc
# How it was run: as §1
# GlcNAc(b1-6)GalNAc = target: GlcNAc(b1-6)GalNAc
# How it was run: as §1
# [7] = target: Neu5Ac(a2-3)Gal(b1-3)GlcNAc(b1-2)Man(a1-3)[Neu5Ac(a2-3)Gal(b1-3)GlcNAc(b1-2)Man(a1-6)]Man(b1-4)GlcNAc(b1-4)GlcNAc
# How it was run: as §1
# [8] = target: Neu5Ac(a2-3)Gal(b1-3)[Fuc(a1-4)]GlcNAc(b1-3)Gal(b1-3)[Fuc(a1-4)]GlcNAc
# How it was run: as §1
# [9] = target: Neu5Ac(a2-3)Gal(b1-4)GlcNAc(b1-2)Man(a1-3)[Neu5Ac(a2-3)Gal(b1-4)GlcNAc(b1-2)Man(a1-6)]Man(b1-4)GlcNAc(b1-4)[Fuc(a1-6)]GlcNAc
# How it was run: as §1
# [10] = target: Neu5Ac(a2-3)Gal(b1-4)GlcNAc(b1-2)[Neu5Ac(a2-3)Gal(b1-4)GlcNAc(b1-6)]Man(a1-6)[Neu5Ac(a2-3)Gal(b1-4)GlcNAc(b1-2)Man(a1-3)][GlcNAc(b1-4)]Man(b1-4)GlcNAc(b1-4)GlcNAc
# How it was run: as §1
# [11] = target: Neu5Ac(a2-3)Gal(b1-4)[Fuc(a1-3)]GlcNAc(b1-3)Gal
# How it was run: as §1
# [12] = target: Neu5Ac(a2-3)Gal(b1-4)[Fuc(a1-3)]GlcNAc6S
# How it was run: as §1
# [13] = target: Neu5Ac(a2-3)[GalNAc(b1-4)]Gal(b1-4)GlcNAc
# How it was run: as §1
# Neu5Ac(a2-6)Gal = target: Neu5Ac(a2-6)Gal
# How it was run: as §1
# [14] = target: Neu5Ac(a2-6)Gal(b1-4)GlcNAc(b1-2)Man(a1-3)[Neu5Ac(a2-3)Gal(b1-4)GlcNAc(b1-2)Man(a1-6)]Man(b1-4)GlcNAc(b1-4)GlcNAc
# How it was run: as §1
# [15] = target: Neu5Ac(a2-6)Gal(b1-4)GlcNAc(b1-2)Man(a1-6)[Gal(b1-4)GlcNAc(b1-2)Man(a1-3)]Man(b1-4)GlcNAc(b1-4)GlcNAc
# How it was run: as §1
# [16] = target: Neu5Ac(a2-6)Gal(b1-4)GlcNAc(b1-3)Gal(b1-4)GlcNAc(b1-3)Gal(b1-4)GlcNAc(b1-2)Man(a1-3)[Neu5Ac(a2-6)Gal(b1-4)GlcNAc(b1-3)Gal(b1-4)GlcNAc(b1-3)Gal(b1-4)GlcNAc(b1-2)Man(a1-6)]GalNAc
# How it was run: as §1
# [17] = target: Neu5Ac(a2-6)Gal(b1-4)GlcNAc(b1-6)GalNAc
# How it was run: as §1
# [18] = target: Neu5Ac(a2-8)Neu5Ac(a2-3)Gal(b1-3)GalNAc(b1-4)[Neu5Ac(a2-3)]Gal(b1-4)Glc
# How it was run: as §1
# [19] = target: Neu5Ac(a2-8)Neu5Ac(a2-3)Gal(b1-4)GlcNAc
# How it was run: as §1
# [20] = target: Neu5Ac(a2-8)Neu5Ac(a2-3)[Gal(b1-3)GalNAc(b1-4)]Gal(b1-4)Glc
# How it was run: as §1
# [21] = target: Neu5Gc(a2-3)Gal(b1-4)[Fuc(a1-3)]GlcNAc
# How it was run: as §1
# [22] = target: Neu5Gc(a2-8)Neu5Gc(a2-3)Gal(b1-4)GlcNAc(b1-3)Gal(b1-4)GlcNAc
# How it was run: as §1
binder,measurement,setting,value
B1,glycan array binding signal (z-score),GalNAc(b1-4)Gal(b1-4)Glc,-0.674
same,glycan array binding signal (z-score),GalNAc(b1-4)GlcNAc,0.697
same,glycan array binding signal (z-score),[1],-0.443
same,glycan array binding signal (z-score),[2],6.37
same,glycan array binding signal (z-score),[3],1.14
same,glycan array binding signal (z-score),[4],2.9
same,glycan array binding signal (z-score),[5],3.36
same,glycan array binding signal (z-score),[6],0.589
same,glycan array binding signal (z-score),GlcNAc(b1-6)GalNAc,-0.565
same,glycan array binding signal (z-score),[7],1.06
same,glycan array binding signal (z-score),[8],-0.483
same,glycan array binding signal (z-score),[9],0.11
same,glycan array binding signal (z-score),[10],-0.335
same,glycan array binding signal (z-score),[11],-0.531
same,glycan array binding signal (z-score),[12],-0.585
same,glycan array binding signal (z-score),[13],0.122
same,glycan array binding signal (z-score),Neu5Ac(a2-6)Gal,-0.121
same,glycan array binding signal (z-score),[14],-0.318
same,glycan array binding signal (z-score),[15],-0.053
same,glycan array binding signal (z-score),[16],3.54
same,glycan array binding signal (z-score),[17],-0.855
same,glycan array binding signal (z-score),[18],-0.029
same,glycan array binding signal (z-score),[19],-0.501
same,glycan array binding signal (z-score),[20],-0.605
same,glycan array binding signal (z-score),[21],0.625
same,glycan array binding signal (z-score),[22],-0.449

# From the supplement of paper PMC8728848
